From PubChem BioAssay (EPA / NIEHS)
The source made the active and inactive calls. How the source made its calls: active means hit-call score of the fitted dose curve at least 0.9, where 1 is the maximum; inactive means score below 0.9.

Assay: BSK_KF3CT_SRB: Viability Assessment in the BioMAP Diversity Plus: KF3CT Assay (AID 2283069);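 further: fitted for both signal gain and loss against DMSO baseline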
Details: primary human keratinocytes with fibroblasts
Procedure: BSK_KF3CT is a cell-based, multiplexed-readout assay that uses keratinocytes and foreskin fibroblasts, a human skin primary cell co-culture, with measurements taken at 24 hours after chemical dosing in a 96-well plate.BSK_KF3CT_SRB is an assay component measured in the BSK_KF3CT assay. It measures 0.1% sulforhodamine related to cell death using Sulforhodamine staining technology.Data from the assay component BSK_KF3CT_SRB was analyzed into 1 assay endpoint. This assay endpoint, BSK_KF3CT_SRB, was analyzed with bidirectional fitting relative to DMSO as the negative control and baseline of activity. Using a type of viability reporter, gain or loss-of-signal activity can be used to understand changes in the signaling. Furthermore, this assay endpoint can be referred to as a primary readout, because this assay has produced multiple assay endpoints where this one serves a signaling function. To generalize the intended target to other relatable targets, this assay endpoint is annotated to the cell morphology intended target family, where the subfamily is cell conformation.
The levels of cell surface (or secreted, indicated by the prefix "s") biomarker endpoints were measured by ELISA. Overt cytotoxicity to cells in confluent adherent cultures (all systems other than the BT system) was assessed by measuring total protein levels using sulforhodamine B (SRB) staining in parallel cultures at the time of biomarker measurements, indicated as SRB endpoints. For proliferation assays for adherent cell types, individual cell types are cultured at sub-confluence and relative cell numbers quantified by SRB staining at time points optimized for each system (48 h: 3C and CASM3C systems; 72 h: BT and HDF3CGF systems; 96 h: SAg system). SRB was performed by staining cells with 0.1% SRB after fixation with 10% TCA and reading wells at 560 nm.Viability and proliferation of PBMC (T cells) was quantified by Alamar Blue reduction for the SAg and BT systems. For PBMC viability (referred to as PBMC Cytotoxicity within the assay endpoint names), cells were plated (75,000/well in a 96-well plate) and then chemical samples added for 1 h before addition of activators, SEB and TSST-1 (20 ng/mL final concentration each). Cells were incubated for 90 h. Then, Alamar Blue (20 uL/well) (Invitrogen, Cat DAL1100) was added for 6 h, and the plates were read with a fluorescence microplate reader at 546/580 nm (excitation/emission). For PBMC proliferation, cells were plated and activated as above but incubated for only 16 h prior to addition of Alamar Blue. Plates were read after 6 h.

SMILES	outcome	AC50
CC(C)O.CC(C)O.OCCN(CCO)CCO.OCCN(CCO)CCO.[Ti]	inactive	–
Cc1ccc2nc3sc(=O)sc3nc2c1	inactive	–
c1ccc2sc(SNC3CCCCC3)nc2c1	inactive	–
O=[N+]([O-])c1ccc(Nc2ccccc2)cc1	inactive	–
C#CCOC(=O)/C=C(C)/C=C/CC(C)CCCC(C)C (stereo not given)	inactive	–
CC(C)(C)c1ccccc1O	inactive	–
CCOC(=O)C(SP(=S)(OC)OC)c1ccccc1 (stereo not given)	inactive	–
O=C(O)COc1cc(Cl)c(Cl)cc1Cl	inactive	–
CC(C)N(C(=O)CCl)c1ccccc1	–	27.1 µM (active)
N#Cc1cccnc1	inactive	–
Cc1ccccc1OP(=O)(Oc1ccccc1)Oc1ccccc1	inactive	–
CCOP(=O)(OCC)SCCSCC	inactive	–
CCC(C)(C#N)N=NC(C)(C#N)CC (stereo not given)	inactive	–
O=S(=O)(C(Cl)(Cl)Cl)C(Cl)(Cl)Cl	–	2.48 µM (active)
Oc1c(Cl)cc(Cl)cc1Cl	inactive	–
CCCCCCCCCCCCN(C)C	inactive	–
O=C(N[C@H]1CN2CCC1CC2)c1ccc2c(c1)OCCO2	inactive	–
CCCCCCCCCCCCc1cccc(S(=O)(=O)O)c1	–	26.5 µM (active)
Cc1ccc(OP(=O)(Oc2ccc(C)cc2C)Oc2ccc(C)cc2C)c(C)c1	inactive	–
C[C@]12CC[C@@H](O)C[C@@H]1CC[C@@H]1[C@@H]2CC[C@]2(C)C(=O)CC[C@@H]12	inactive	–

SMILES	outcome	AC50
CC1(C)[C@H](C(=O)O[C@H](C#N)c2cccc(Oc3ccccc3)c2)[C@@H]1/C=C(\Cl)C(F)(F)F	inactive	–
Cc1ccccc1OP(=O)(Oc1ccccc1C)Oc1ccccc1C	–	20 µM (active)
CC(C)(C)c1cc([N+](=O)[O-])cc(C(C)(C)C)c1O	inactive	–
Cc1cc(C)cc(C)c1	inactive	–
Oc1cccc(-c2ccccc2)c1	inactive	–
CC(C)(COCC1CO1)COCC1CO1 (stereo not given)	inactive	–
Clc1cccc(Cl)c1	inactive	–
CCOP(=O)(OCC)OC(=CCl)c1ccc(Cl)cc1Cl	–	35.2 µM (active)
Clc1cccc(Cl)c1Cl	inactive	–
N#CCCC(Br)(C#N)CBr (stereo not given)	–	20 µM (active)
CC(C)=CC1C(C(=O)OCc2cccc(Oc3ccccc3)c2)C1(C)C (stereo not given)	inactive	–
Oc1c(Br)cc(Br)cc1Br	inactive	–
CCOC(=O)CCN(SN(C)C(=O)Oc1cccc2c1OC(C)(C)C2)C(C)C	inactive	–
O=C1C=CC(=O)c2ccccc21	inactive	–
COCC(=O)N(c1c(C)cccc1C)[C@H](C)C(=O)OC	inactive	–
c1ccc(-c2cccc(-c3ccccc3)c2)cc1	inactive	–
CCCCOC(=O)COC(=O)c1ccccc1C(=O)OCCCC	inactive	–
Cc1cc(C(C)(C)c2ccc(O)c(C)c2)ccc1O	inactive	–
COc1ccccc1N	inactive	–
Cc1c([N+](=O)[O-])c(C)c([N+](=O)[O-])c(C(C)(C)C)c1[N+](=O)[O-]	inactive	–
